Source: PubChem BioAssay (National Center for Advancing Translational Sciences (NCATS))
Hits are enriched below; roughly 19% of the tested compounds scored in any of these assays.
DT40 TDP1 no CPT = qHTS for Inhibitors of human tyrosyl-DNA phosphodiesterase 1 (TDP1): qHTS in cells in absence of CPT; DT40 Tdp1-/- hTDP1 cells, no CPT, ATP luminescence, 48 h; Potency, µM (top dose mostly 46.2 µM), for inactives: at the top dose activity change, negative = growth inhibition, hits mostly inhibitors; 15% of 420,000 active; note: potency is the fitted concentration of half-maximal effect; nearly all actives have a fitted effect of over 55% in size
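Chicken DT40 Tdp1-/- cells stably complemented with human TDP1 were seeded at 400 cells/well with DMSO in place of 20 nM camptothecin. After compound pinning, cells grew at least 48 hr at 37 °C; viability read by CellTiter-Glo luminescence.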
HT1080-NT tox = kills 2HG-producing HT-1080-NT fibrosarcoma cells. HT-1080-NT fibrosarcoma viability, CellTiter-Glo ATP luminescence, 48 h. Potency, µM (highest dose often 46.1 µM), for inactives: at the top dose activity, negative = less viability, usual class: cytotoxic. 1.6% of 360,000 active. AID 686970;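 note: NT is the 2HG producing partner of a matched IDH1 knockdown line; potency is the fitted concentration of half-maximal effect; 0% = DMSO-treated cells and -100% = media-only wells without cells; nearly all actives have a fitted effect of over 55% in size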
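Luminescent CellTiter-Glo readout after 48 hours of compound exposure at 37 degrees C defined viability of HT-1080-NT cells. Activity was normalized to DMSO wells and cell-free media wells; concentration-response curves were fitted and assigned curve classes.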
IL1B secr inh = blocks inflammasome-driven IL-1 beta release; THP-1 LPS/ATP IL-1B secretion, AlphaLISA, 16 h; hits give low values; activity change, % at 57.5 µM; 4.7% of 360,000 active; AID 743279; in the data active = activity change below about -50%; inconclusive = mostly about -30% to -49%
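THP-1 cells pretreated 1 hr with compounds (up to 57.5 uM final), then stimulated with LPS (250 ng/mL final) plus ATP (1.25 mM final); secreted IL-1B measured by AlphaLISA after 16 hr, decreased signal indicating inhibition.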
HT1080 IDH1KD tx = kills HT-1080 cells with IDH1 knockdown | Potency, µM (series often up to 46.1 µM), without a hit: top-dose activity, negative = toxicity, most hits filed as cytotoxic | 2% of 360,000 active | HT-1080 IDH1 knockdown viability, ATP luminescence, 48 h;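 note: potency is the fitted concentration of half-maximal effect; 0% = DMSO wells and -100% = cell-free medium wells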
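Using the IDH1-knockdown HT-1080 line run in the same batch and compound series as the NT line, viability after 48 h at 37 °C was determined by CellTiter-Glo luminescence and expressed as % activity.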
DT40 TDP1 CPT = DT40-hTDP1 cell growth loss with CPT; chicken DT40 Tdp1-/-;hTDP1 cells + 20 nM CPT, ATP luminescence, 48 h; 12% of 420,000 active; AID 686979; Potency, µM (highest dose often 46.2 µM), for the others: at the top dose activity change, negative = growth inhibition, actives largely listed as inhibitors; note: potency is the fitted concentration of half-maximal effect; nearly all actives have a fitted effect of over 55% in size
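Chicken DT40 Tdp1-/- cells stably complemented with human TDP1 were seeded at 400 cells/well in medium containing 20 nM camptothecin, exposed to pin-transferred compounds, and grown at 37 °C for at least 48 hr. Viability was read as ATP luminescence.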
* marks the source's active call; other numbers are inactive results; [ ] = dose if it differs, or a comment. Unless noted, calls come from the whole dose curve; as a rule, active = well fitted curve in the direction sought with a large enough effect; inconclusive = small, poorly fitted or top-dose-only effect, or another doubt; inactive = no such curve, though single readings can be large; an effect the other way counts as inactive or inconclusive. Unless noted, % is set by controls: 0 for no effect and ±100 for the full control effect.

For O=C(O)c1cc(/C=N\O)ccc1OCc1ccccc1 the results were DT40 TDP1 no CPT -19.1%, HT1080-NT tox 14.9%, IL1B secr inh 4.8, HT1080 IDH1KD tx 17.2% and DT40 TDP1 CPT -5.3%.
O=C(NNC1=C(C(=O)C(F)(F)F)CCC1)c1ccccc1O was read as DT40 TDP1 no CPT 20.6µM*, HT1080-NT tox 23.1µM*, IL1B secr inh 82.2, HT1080 IDH1KD tx inconclusive and DT40 TDP1 CPT 16.4µM*.
`C[C@H](c1ccccc1)N1C[C@@H](COCc2ccccc2)Oc2cc(N3CCC[C@H]3CO)ccc2S1(=O)=O` gave DT40 TDP1 no CPT 18.4µM*, HT1080-NT tox inconclusive, IL1B secr inh -13.9, HT1080 IDH1KD tx inconclusive and DT40 TDP1 CPT inconclusive.
CCOc1ccc(C(=O)COC(=O)c2cc(=O)[nH]c3ccccc23)cc1 was read as DT40 TDP1 no CPT -3.8%, HT1080-NT tox -2.3%, IL1B secr inh 10.3, HT1080 IDH1KD tx 0.8% and DT40 TDP1 CPT -1.1%.
Cc1cc(N2CCN(c3ccc(C(F)(F)F)cc3[N+](=O)[O-])CC2)c2ccccc2n1 was read as DT40 TDP1 no CPT 20.6µM*, HT1080-NT tox inconclusive, IL1B secr inh -27.5, HT1080 IDH1KD tx inconclusive and DT40 TDP1 CPT inconclusive.
Screening c1ccn2cc(C34CC5CC(CC(C5)C3)C4)nc2c1 returned DT40 TDP1 no CPT 18.4µM*, HT1080-NT tox -15.1%, IL1B secr inh 6.2, HT1080 IDH1KD tx -22.4% and DT40 TDP1 CPT inconclusive.
`COc1ccc(CC(=O)N2CCc3cc(OC)c(OC)cc3C2C)c(OC)c1` (stereo unspecified) gave DT40 TDP1 no CPT inconclusive, HT1080-NT tox 1.1%, IL1B secr inh 21.6, HT1080 IDH1KD tx -5.0% and DT40 TDP1 CPT inconclusive.
Screening COc1ccc(-c2cc(C(F)(F)F)n3nc(C(=O)Nc4c(C)n(C)n(-c5ccccc5)c4=O)cc3n2)cc1 returned DT40 TDP1 no CPT -18.1%, HT1080-NT tox 18.0%, IL1B secr inh -0.8, HT1080 IDH1KD tx 11.0% and DT40 TDP1 CPT -4.2%.
For CCOc1ccc(/C=C/C(=O)c2cccs2)cc1 the results were DT40 TDP1 no CPT inconclusive and DT40 TDP1 CPT 26.6µM*.
`O=C(NC(=S)Nc1ccc(NC(=O)c2cccs2)cc1)c1cc2ccccc2o1` gave DT40 TDP1 no CPT inconclusive, HT1080-NT tox 20.6µM*, IL1B secr inh 8.1, HT1080 IDH1KD tx 18.4µM* and DT40 TDP1 CPT 13µM*.
Screening COc1ccc(OC)c(C(=O)Cn2cnc3ccccc3c2=O)c1 returned DT40 TDP1 no CPT -30.0%, HT1080-NT tox 18.4%, IL1B secr inh -7.8, HT1080 IDH1KD tx 20.1% and DT40 TDP1 CPT -9.9%.
Screening CCOC(=O)c1[nH]c(C)c(C(=O)N2CCc3ccccc32)c1C returned DT40 TDP1 no CPT 0.92µM*, HT1080-NT tox inconclusive, IL1B secr inh 108.3, HT1080 IDH1KD tx 1.03µM* and DT40 TDP1 CPT 0.82µM*.
Screening Cc1cccc(N2CCN(C(=O)C3CCCN(S(=O)(=O)c4ccc5c(c4)oc(=O)n5C)C3)CC2)c1C (stereo unspecified) returned DT40 TDP1 no CPT 3.66µM* and DT40 TDP1 CPT 7.31µM*.
Screening CCOC(=O)Cc1csc(NC(=O)c2cc(C)c(C)s2)n1 returned DT40 TDP1 no CPT 23.1µM*, HT1080-NT tox 26.9%, IL1B secr inh -9.1, HT1080 IDH1KD tx 6.5% and DT40 TDP1 CPT inconclusive.
Cc1cc(C)cc(NC(=O)C2CCCN(c3nnc(-n4c(C)ccc4C)s3)C2)c1 (stereo unspecified) was read as DT40 TDP1 no CPT inconclusive and DT40 TDP1 CPT 25.9µM*.
O=S1(=O)N[C@H](Cc2ccccc2)COc2cc(N3CCN(Cc4ccccc4F)CC3)ccc21 was read as DT40 TDP1 no CPT 16.4µM*, HT1080-NT tox 5.5%, IL1B secr inh 38.8, HT1080 IDH1KD tx -3.4% and DT40 TDP1 CPT inconclusive.
Cc1cc(C)cc(NC(=O)C2CCN(S(=O)(=O)c3ccc4c(c3)oc(=O)n4C)CC2)c1 was read as DT40 TDP1 no CPT inconclusive and DT40 TDP1 CPT -28.8%.
`O=C(c1ccco1)N1N=C(c2cccs2)CC1c1cc([N+](=O)[O-])ccc1O` (stereo unspecified) gave DT40 TDP1 no CPT 2.9%, HT1080-NT tox -15.1%, IL1B secr inh 0.0, HT1080 IDH1KD tx -9.4% and DT40 TDP1 CPT -3.4%.
Screening CCCOc1ccc(-c2nnn(CC(=O)c3ccc4c(c3)OCCO4)n2)cc1 returned DT40 TDP1 no CPT -16.2%, HT1080-NT tox 1.6%, IL1B secr inh 1.0, HT1080 IDH1KD tx 0.0% and DT40 TDP1 CPT -6.7%.
`Nc1ncnc2c1ncn2[C@@H]1O[C@H](CO)[C@@H](O)[C@@H]1O` gave DT40 TDP1 no CPT 0.366µM*, HT1080-NT tox 15.9%, IL1B secr inh -2.7, HT1080 IDH1KD tx -1.9% and DT40 TDP1 CPT 0.461µM*.
`CCc1cc(Cn2nc(-c3ccccc3C)cc2C(=O)O)on1` gave DT40 TDP1 no CPT 1.7%, HT1080-NT tox -0.9%, IL1B secr inh 31.5, HT1080 IDH1KD tx 3.2% and DT40 TDP1 CPT -1.6%.
Screening Cc1cc(N2CCN(C)CC2)nc2ccc(NC(=O)CCC(=O)N3CCN(c4ccc([N+](=O)[O-])cc4)CC3)cc12 returned DT40 TDP1 no CPT 18.4µM*, HT1080-NT tox 20.6µM*, IL1B secr inh -21.8, HT1080 IDH1KD tx 16.4µM* and DT40 TDP1 CPT 25.9µM*.
For Cc1snc(S(=O)(=O)Cc2ccccc2Cl)c1C#N the results were DT40 TDP1 no CPT -15.5%, HT1080-NT tox 29.6%, IL1B secr inh -7.9, HT1080 IDH1KD tx inconclusive and DT40 TDP1 CPT 6.9%.
`O=[N+]([O-])c1ccc(N2CCN(c3nc(-c4ccc(Cl)cc4)cs3)CC2)cc1` gave DT40 TDP1 no CPT 11.6µM*, HT1080-NT tox 4.1%, IL1B secr inh -3.2, HT1080 IDH1KD tx 1.3% and DT40 TDP1 CPT inconclusive.
`O=C1C(Cc2ccccc2O)NC(=S)N1c1ccccc1` (stereo unspecified) gave DT40 TDP1 no CPT -16.8%, HT1080-NT tox 27.0%, IL1B secr inh 19.2, HT1080 IDH1KD tx 25.5% and DT40 TDP1 CPT -20.4%.
For CCOc1ccccc1NC(=O)c1oc2ccccc2c1NC(=O)C1CCCO1 (stereo unspecified) the results were DT40 TDP1 no CPT 9.2µM*, HT1080-NT tox 15.8%, IL1B secr inh -0.6, HT1080 IDH1KD tx 9.3% and DT40 TDP1 CPT 16.4µM*.
COc1cc2c(C#N)c(N3CCOCC3)nc(N)c2c(N)n1 was read as DT40 TDP1 no CPT 23.1µM*, HT1080-NT tox inconclusive, IL1B secr inh -54.0*, HT1080 IDH1KD tx inconclusive and DT40 TDP1 CPT 13µM*.
For O=C(CCC1N=C2c3ccccc3N=C(SCc3ccccc3Cl)N2C1=O)NCCc1ccccc1 (stereo unspecified) the results were DT40 TDP1 no CPT -29.6% and DT40 TDP1 CPT inconclusive.
